A selection: hits, their analogues and other compounds. The true share with any hit is near 12%.
Sfp PPTase inh – Sfp phosphopantetheinyl transferase inhibition | Q9F4F7 | Biochemical Sfp PPTase activity, qHTS | Potency, µM, without a hit: largest response in the series, negative = inhibition, most hits filed as inhibitors | 3.5% of 310,000 active | AID 1490;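 also: the enzyme is Sfp with the accession as filed and its product quenches rhodamine fluorescence; 0% = enzyme reaction without inhibitor and -100% = no enzyme wells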
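Sfp 15 nM + cpd, 15 min RT; start w/ rhodamine-CoA 5 uM, BHQ-2-YbbR 12.5 uM (final); 50 mM Hepes pH 7.6, 10 mM MgCl2, 0.01% NP-40, 0.01% BSA; read 525/598 nm at 0 and 30 min.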
HP1b chromo inh – inhibitors of HP1-beta chromodomain binding to methylated histone tails | Potency, µM (titrated, usually from 114 µM), inactives show at the highest dose activity change, negative = inhibition, actives largely listed as inhibitors | AID 540317 | 0.56% of 390,000 active | AlphaScreen HP1-beta / biotin-H3K9me3 peptide binding | P83916; also: nearly all actives have a fitted effect of over 70% in size
Target sequence (P83916 whole entry, looked up): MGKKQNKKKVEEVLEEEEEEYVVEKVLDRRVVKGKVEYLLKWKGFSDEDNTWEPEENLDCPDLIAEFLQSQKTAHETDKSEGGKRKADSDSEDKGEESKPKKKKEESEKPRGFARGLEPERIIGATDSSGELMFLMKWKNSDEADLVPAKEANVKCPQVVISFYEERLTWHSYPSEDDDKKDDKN
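HP1-beta protein (50 nM final) preincubated 30 min at room temperature with biotinylated H3(1-18)K9me3 peptide (50 nM) in PBS pH 7.4, 0.01% Tween-20, then compound added for 30 min. AlphaScreen streptavidin donor/nickel chelate acceptor beads (10 ug/mL final), 30 min dark, luminescence read.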
BAZ2B inh – BAZ2B (human) inhibition | Q9UIF8 | AlphaScreen BAZ2B-H3K14Ac peptide displacement | Potency, µM (top dose mostly 114 µM), without a hit: top-dose activity change, negative = inhibition, hits mostly inhibitors | 4.4% of 360,000 active | AID 504333; also: % is scaled to controls: 0 for no effect and ±100 for the full control effect; nearly all actives have a fitted effect of over 60% in size
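AlphaScreen displacement of biotin-H3(5-23)K14Ac peptide (50 nM final) from BAZ2B (50 nM final) in PBS pH 7.4, 0.01% Tween-20; complex preformed 30 min RT, then compounds (top 110 uM) 30 min RT, beads 20 min dark.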
JMJD2A Tudor inh – JMJD2A Tudor domain (human) inhibition | O75164 | AlphaScreen JMJD2A-Tudor / H3K4me3 peptide binding | Potency, µM (doses to about 114 µM), without a hit: at the top dose activity change, negative = inhibition, most hits filed as inhibitors | 4.4% of 390,000 active; also: % is scaled to controls: 0 for no effect and ±100 for the full control effect; nearly all actives have a fitted effect of over 50% in size
G9a block – blocks human histone lysine methyltransferase G9a; Q96KQ7; G9a H3K9 monomethylation, AlphaScreen, 2 h; Potency, µM (highest dose often 102 µM), for inactives: top-dose activity, negative = inhibition, most hits filed as inhibitors; 8.8% of 350,000 active; AID 504332; also: % is scaled to controls: 0 for no effect and ±100 for the full control effect; nearly all actives have a fitted effect of over 75% in size
Target sequence (Q96KQ7 913-1193 limits assumed): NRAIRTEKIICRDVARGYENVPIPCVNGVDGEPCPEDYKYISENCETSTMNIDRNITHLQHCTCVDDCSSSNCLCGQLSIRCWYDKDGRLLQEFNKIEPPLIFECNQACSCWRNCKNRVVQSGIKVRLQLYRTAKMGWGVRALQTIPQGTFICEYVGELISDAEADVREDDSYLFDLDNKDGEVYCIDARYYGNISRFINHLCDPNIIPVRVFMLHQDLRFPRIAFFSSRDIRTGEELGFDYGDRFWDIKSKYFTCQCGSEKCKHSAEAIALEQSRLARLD
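G9a (20 nM) preincubated 15 min RT with compounds, then 500 nM biotinylated H3K9 peptide and 20 uM SAM added; 2 h RT reaction. Monomethyl-H3K9 product detected by AlphaScreen with anti-H3K9me1 antibody, streptavidin donor and anti-rabbit IgG acceptor beads.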
Numbers without * were called inactive; [ ] = remark or other dose. Calls follow the shape of the dose curve; as a rule, active = well fitted curve in the direction sought with a large enough effect; inconclusive = small, poorly fitted or top-dose-only effect, or another doubt; inactive = no such curve, though single readings can be large; an effect the other way counts as inactive or inconclusive. Potency is read from the fitted curve at half-maximal effect.

CS(=O)(=O)N1CCc2cc(-c3csc(NC(=O)Cc4ccccc4)n3)ccc21 was read as Sfp PPTase inh 11.7%, HP1b chromo inh 13.1%, BAZ2B inh -14.5%, JMJD2A Tudor inh -23.9% and G9a block 14.1µM*.
For O=C(NCCN1CCOCC1)c1cc(Cl)ccc1Cl the results were Sfp PPTase inh 1.4%, HP1b chromo inh 26.8%, BAZ2B inh -1.3%, JMJD2A Tudor inh -14.8% and G9a block 19.1%.
Screening COC(=O)c1cc(-c2ccc(Cl)cc2)c2c(=O)[nH]c(=O)n(C)c2n1 returned HP1b chromo inh 11.5%, BAZ2B inh -0.2%, JMJD2A Tudor inh -13.1% and G9a block -3.5%[59 µM].
`Cc1ccc(NS(=O)(=O)c2ccccc2)c(C)c1` gave HP1b chromo inh 12.0% and JMJD2A Tudor inh 50.1µM*.
Screening COc1cc2nc(Nc3ccc(F)cc3)nc(N)c2cc1OC returned Sfp PPTase inh inconclusive, HP1b chromo inh 27.7%, BAZ2B inh -23.9%, JMJD2A Tudor inh -18.9% and G9a block 79.4µM*.
`COc1ccc(-c2csc(NC3CCCCC3)n2)c(OC)c1` gave Sfp PPTase inh -27.0%, HP1b chromo inh inconclusive, BAZ2B inh -35.1%, JMJD2A Tudor inh inconclusive and G9a block 44.7µM*.
For O=CNC1CCCc2c1[nH]c1ccc(Cl)cc21 (centres undefined) the results were Sfp PPTase inh 9.2%, HP1b chromo inh -12.8%, BAZ2B inh inconclusive, JMJD2A Tudor inh 56.2µM* and G9a block 7.94µM*.
`CCSc1nnc(NC(=O)CSc2nnc(C)c(=O)n2N)s1` gave Sfp PPTase inh -27.3%, HP1b chromo inh 61.9%, BAZ2B inh 1.4%, JMJD2A Tudor inh -2.2% and G9a block 37.1%.
COCCN(C(=O)CSc1nnc(Nc2ccc(C)cc2)s1)c1c(N)n(CC(C)C)c(=O)[nH]c1=O was read as Sfp PPTase inh 10.2%, HP1b chromo inh 24.2%, BAZ2B inh -11.9%, JMJD2A Tudor inh -3.8% and G9a block -33.3%.
For O=C(NCCCc1ccccc1)N1CCOCC1 the results were Sfp PPTase inh 18.7%, HP1b chromo inh 36.8%, BAZ2B inh -3.9%, JMJD2A Tudor inh -6.9% and G9a block -4.2%.
`CCc1nc2nc(C)cc(Nc3cc(Cl)ccc3OC)n2n1` gave HP1b chromo inh 12.1%, BAZ2B inh 5.0%, JMJD2A Tudor inh -19.5% and G9a block inconclusive.
For O=C(NC1CCN(Cc2ccc(F)cc2)CC1)c1ccccc1 the results were Sfp PPTase inh -5.2%, HP1b chromo inh 15.1%, BAZ2B inh 10.4%, JMJD2A Tudor inh -15.6% and G9a block -4.6%.
`Cc1c(O)ccc(-c2n[nH]c(C(=O)O)c2-c2nc3ccccc3s2)c1O` gave Sfp PPTase inh 2.0%, HP1b chromo inh 24.4%, BAZ2B inh inconclusive, JMJD2A Tudor inh -7.0% and G9a block 44.7µM*.
C=CCn1c(-c2cc3cccc(OC)c3o2)n[nH]c1=S was read as Sfp PPTase inh -11.4%, HP1b chromo inh 29.1%, BAZ2B inh inconclusive, JMJD2A Tudor inh 39.8µM* and G9a block 6.31µM*.
For CCN(CC)c1ccc(/C=C2\SC(=O)N(C(C)C)C2=O)o1 the results were Sfp PPTase inh 7.08µM*, HP1b chromo inh -11.2%, BAZ2B inh inconclusive, JMJD2A Tudor inh -34.7% and G9a block 7.08µM*.
Screening Cc1csc(NC(=O)c2ccc(=O)[nH]c2)n1 returned Sfp PPTase inh 14.0%, HP1b chromo inh 26.0%, BAZ2B inh -2.4%, JMJD2A Tudor inh -16.7% and G9a block -1.1%.
For Cc1ccc(C(=O)Nc2ccccc2C(=O)NC(Cc2c[nH]c3ccccc23)C(=O)O)cc1 (centres undefined) the results were Sfp PPTase inh -1.4%, HP1b chromo inh -24.1%, BAZ2B inh 79.4µM*, JMJD2A Tudor inh -22.5% and G9a block 23.0%[12.7 µM].
For CN(C)CCCN(C(=O)c1ccc(S(=O)(=O)N2CCCCC2)cc1)c1nc2cc3c(cc2s1)OCO3 the results were Sfp PPTase inh -13.6%, HP1b chromo inh inconclusive, BAZ2B inh inconclusive, JMJD2A Tudor inh inconclusive and G9a block 50.1µM*.
Screening Cc1ccc(N=Nc2c(N)nn3c(C)cc(C)nc23)cc1 returned Sfp PPTase inh 16.9%, HP1b chromo inh 13.2%, BAZ2B inh 6.5%, JMJD2A Tudor inh -7.5% and G9a block 16.9%[59 µM].
Screening Cn1c(CCc2ccccc2)nnc1SCC(=O)N1CCCC1 returned Sfp PPTase inh 12.8%, HP1b chromo inh 33.0%, BAZ2B inh 7.2%, JMJD2A Tudor inh 9.1% and G9a block -21.0%[59 µM].
Cc1c(-c2nnc(SCC(=O)Nc3ccc(Cl)cc3)o2)nnn1-c1ccc(F)cc1 was read as HP1b chromo inh 18.5%[57 µM], BAZ2B inh -4.8%, JMJD2A Tudor inh -22.0% and G9a block 16.2%[59 µM].
CCCc1nc2nc(C)c(NS(=O)(=O)c3ccc(C(C)(C)C)cc3)c(=O)n2[nH]1 was read as Sfp PPTase inh 5.6%, HP1b chromo inh 61.1%, BAZ2B inh 4.3%, JMJD2A Tudor inh -4.9% and G9a block 79.4µM*.
For N[C@H](C(=O)O)[C@H]1C[C@@H]1C(=O)O the results were Sfp PPTase inh -0.6% and G9a block 30.8%[12.7 µM].
`COc1ccc(CCNc2cc(C)nc3c(-c4ccccc4)c(C)nn23)cc1OC` gave Sfp PPTase inh -23.0%, HP1b chromo inh 46.0%, BAZ2B inh -38.7%, JMJD2A Tudor inh -4.3% and G9a block 27.6%[59 µM].
CCc1cc2c(NCC(=O)O)ncnc2s1 was read as Sfp PPTase inh 8.3%, HP1b chromo inh 27.9%, BAZ2B inh -2.3%, JMJD2A Tudor inh -10.3% and G9a block inconclusive.
For CN(C/C=C/c1ccccc1[N+](=O)[O-])Cc1ccccc1 the results were Sfp PPTase inh -11.3%, HP1b chromo inh inconclusive, BAZ2B inh 56.2µM*, JMJD2A Tudor inh 28.2µM* and G9a block -8.5%[0.501 µM].
Screening CC(C)n1cc(C(N)=S)c(=O)n(Cc2ccccc2)c1=O returned Sfp PPTase inh 15.7%, HP1b chromo inh 22.7%, BAZ2B inh -14.5%, JMJD2A Tudor inh -7.8% and G9a block 50.1µM*.
For CSC1=C(C#N)C(=O)NC(c2ccc(Cl)cc2)S1 (centres undefined) the results were Sfp PPTase inh -13.8%, HP1b chromo inh -4.0%, BAZ2B inh inconclusive, JMJD2A Tudor inh -19.7% and G9a block 31.6µM*.
`Cc1oc(-c2ccccc2)nc1CS(=O)CC(=O)O` (centres undefined) gave Sfp PPTase inh -9.9%, HP1b chromo inh 72.8%, BAZ2B inh -35.1%, JMJD2A Tudor inh -10.6% and G9a block 11.3%.
Screening COc1ccc(/C=C(/NC(=O)c2ccccc2)C(=O)NCCCn2ccnc2)cc1OC returned Sfp PPTase inh 10.7%, HP1b chromo inh 26.8%, BAZ2B inh -23.3%, JMJD2A Tudor inh -3.5% and G9a block 13.6%.
Cc1ccc(S(=O)(=O)NC2OC(=O)C(Cl)=C2Cl)cc1 (centres undefined) was read as Sfp PPTase inh -1.6%, HP1b chromo inh 26.5%, BAZ2B inh 79.4µM*, JMJD2A Tudor inh -8.9% and G9a block inconclusive.

Screening data (PubChem BioAssay)
